PubChem BioAssay AID1159580 (chemical genetic matrix, 2015)
“And” between values parts separate entries of the source, which are not always exact repeats. Equal values may be shown once. The whole screen tested about 5,500 compounds, of which about 2,000 (36%) were called active. Inconclusive results (about 18%) are left out. Cut-off read from the data, not from the text of the source: active = normalized growth mostly below about 0.91 (no sharp cut-off); inconclusive = no clear call, values can overlap the other calls; inactive = mostly above about 0.92. This is one part of the list.

Experiment: chemical genetic growth profiling, strain panel (AID 1159580);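 note: tested at 20 µM; growth read once vehicle control cultures reached saturation at 30 °C; 1 = growth at the plate median or of vehicle wells; lower values mean less growth of the strain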
Conditions: S. cerevisiae deletion strains, growth OD

Measured: normalized growth

Cc1c(C(N)=O)cc([N+](=O)[O-])cc1[N+](=O)[O-]
inactive: locus YAL021C, strain ccr4, hits give low values 0.995 | locus YAL026C, strain drs2, hits give low values 1.04 | locus YAL030W, strain snc1, hits give low values 1.01 | locus YBL061C, strain skt5, hits give low values 1.02 | locus YBR009C, strain hhf1, hits give low values 1.08 | locus YBR021W, strain FUR4, hits give low values 0.969 | locus YBR023C, strain chs3, hits give low values 1.03 | locus YBR171W, strain sec66, hits give low values 1.01 | locus YBR229C, strain ROT2, hits give low values 0.986 | locus YBR231C, strain swc5, hits give low values 0.996 | locus YBR279W, strain paf1, hits give low values 1.02 | locus YCL011C, strain gbp2, hits give low values 1.03 | locus YCL016C, strain dcc1, hits give low values 1.04 | locus YCL029C, strain bik1, hits give low values 0.977 | locus YCL061C, strain MRC1, hits give low values 1.03 | locus YCL069W, strain vba3, hits give low values 1.02 | locus YCR088W, strain abp1, hits give low values 1.01 | locus YDL005C, strain med2, hits give low values 1.02 | locus YDL035C, strain GPR1, hits give low values 0.994 | locus YDL040C, strain nat1, hits give low values 1.02 | locus YDL074C, strain BRE1, hits give low values 1.01 | locus YDL101C, strain DUN1, hits give low values 0.99 | locus YDL134C, strain PPH21, hits give low values 0.97 | locus YDL185W, strain tfp1, hits give low values 0.967 | locus YDL192W, strain arf1, hits give low values 0.966 | locus YDR001C, strain nth1, hits give low values 1.01 | locus YDR069C, strain doa4, hits give low values 0.997 | locus YDR101C, strain arx1, hits give low values 1 | locus YDR137W, strain rgp1, hits give low values 1.04 | locus YDR150W, strain NUM1, hits give low values 0.99 | locus YDR159W, strain sac3, hits give low values 0.991 | locus YDR162C, strain NBP2, hits give low values 0.994 | locus YDR195W, strain ref2 1.02 | locus YDR297W, strain sur2, hits give low values 1.01 | locus YDR318W, strain mcm21, hits give low values 0.983 | locus YDR334W, strain swr1, hits give low values 1.02 | locus YDR335W, strain msn5, hits give low values 1.03 | locus YDR388W, hits give low values 0.982 | locus YDR392W, strain spt3, hits give low values 1 | locus YDR502C, strain sam2, hits give low values 1 | locus YEL003W, strain gim4, hits give low values 1.03 | locus YEL037C, strain rad23, hits give low values 1.02 | locus YEL061C, strain CIN8 (second series), hits give low values 1.02 | locus YEL061C, strain CIN8, hits give low values 0.99 | locus YER015W, strain faa2, hits give low values 1.01 | locus YER016W, strain bim1, hits give low values 1.01 | locus YER110C, hits give low values 0.965 | locus YER111C, strain swi4, hits give low values 1.02 | locus YER155C, strain BEM2 (second series), hits give low values 0.978 | locus YER155C, strain BEM2, hits give low values 0.987 | locus YER167W, strain BCK2, hits give low values 0.99 | locus YFR010W, strain ubp6, hits give low values 1.03 | locus YGL078C, strain dbp3, hits give low values 0.98 | locus YGL086W, strain mad1, hits give low values 0.994 | locus YGL167C, strain pmr1, hits give low values 1.03 | locus YGL173C, strain kem1, hits give low values 1.01 | locus YGL227W, strain vid30, hits give low values 1.01 | locus YGL240W, strain doc1, hits give low values 1 | locus YGL248W, strain PDE1, hits give low values 1 | locus YGL253W, strain hxk2, hits give low values 1.02 | locus YGR078C, strain PAC10, hits give low values 1 | locus YGR135W, strain pre9, hits give low values 0.977 | locus YGR252W, strain gcn5, hits give low values 0.945 | locus YHR013C, strain ard1, hits give low values 1.07 | locus YHR027C, strain rpn1, hits give low values 1.02 | locus YHR030C, strain SLT2, hits give low values 0.98 and 1.04 | locus YHR079C, strain IRE1 (second series), hits give low values 0.984 | locus YHR079C, strain IRE1, hits give low values 1.04 | locus YHR094C, strain hxt1, hits give low values 0.977 | locus YHR129C, strain ARP1, hits give low values 0.993 | locus YHR142W, strain chs7, hits give low values 1.02 | locus YHR200W, strain rpn10, hits give low values 0.98 | locus YIL066C, strain RNR3, hits give low values 0.988 | locus YIL073C, strain SPO22, hits give low values 0.95 | locus YIL125W, strain kgd1, hits give low values 0.99 | locus YIR030C, strain dcg1, hits give low values 0.984 | locus YJL092W, strain hpr5, hits give low values 1.02 | locus YJL095W, strain BCK1 (second series), hits give low values 1.04 | locus YJL095W, strain BCK1, hits give low values 1.02 and 1.05 | locus YJL115W, strain asf1, hits give low values 1.03 | locus YJL129C, strain trk1, hits give low values 1.05 | locus YJL134W, strain LCB3, hits give low values 0.991 | locus YJL154C, strain vps35, hits give low values 1.01 | locus YJL164C, strain tpk1, hits give low values 1.06 | locus YJL166W, strain qcr8, hits give low values 1.02 | locus YJL168C, strain set2, hits give low values 0.979 | locus YJL187C, strain SWE1 (second series), hits give low values 0.999 | locus YJL187C, strain SWE1, hits give low values 1.01 | locus YJR043C, strain POL32, hits give low values 1.02
